Source: PubChem BioAssay
Calls of active or inactive are those of the source.

Experiments:
[1] = tested on: PRMT1 (protein arginine N-methyltransferase 1); test: PRMT1 binders on small-molecule microarrays, primary screen, biochemical, small-molecule microarray, 635 nm fluorescence (AID 1088); settings: small-molecule microarray binding, higher = more signal;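 further: binding of Prmt1 protein to compounds spotted on small-molecule microarray slides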
[2] = yeast growth modulation, basal conditions, primary screen, YJM789 clinical isolate, OD600, 24 h (AID 1089);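 further: growth of clinical yeast isolate S. cerevisiae YJM 789 seeded 1000 cells per well; test concentration not given here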; settings: S. cerevisiae YJM789 growth, higher = more signal, called active from +8 up or from −8 down
[3] = fission yeast growth modulation, primary screen, strain 972, OD600, 24 h, no modulator (AID 1090);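 further: basal condition with compound alone and no growth modifier present; test concentration not given here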; settings: S. pombe 972 growth, higher = more signal, called active from +8 up or from −8 down
[4] = S. cerevisiae growth modulation with rapamycin, primary screen, strain BY4716, OD600, 96 h (AID 1091); settings: higher = more signal, called active from +8 up or from −8 down; further: test concentration not given here
[5] = target: Torsin-1A-interacting protein 2 (Homo sapiens) (UniProt Q8NFQ8); test: LULL1 binders on small-molecule microarray, primary screen, cell lysate, human LULL1 lysate, 635/667 nm fluorescence (AID 1092); settings: hLULL1 lysate binding, 635 nm fluorescence, higher = more signal;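 further: probe is lysate of COS7 cells overexpressing human LULL1; score merges per-feature 667 nm fluorescence with signal-to-noise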
Torsin-1A-interacting protein 2 (Homo sapiens), sequence (Q8NFQ8 whole entry, looked up): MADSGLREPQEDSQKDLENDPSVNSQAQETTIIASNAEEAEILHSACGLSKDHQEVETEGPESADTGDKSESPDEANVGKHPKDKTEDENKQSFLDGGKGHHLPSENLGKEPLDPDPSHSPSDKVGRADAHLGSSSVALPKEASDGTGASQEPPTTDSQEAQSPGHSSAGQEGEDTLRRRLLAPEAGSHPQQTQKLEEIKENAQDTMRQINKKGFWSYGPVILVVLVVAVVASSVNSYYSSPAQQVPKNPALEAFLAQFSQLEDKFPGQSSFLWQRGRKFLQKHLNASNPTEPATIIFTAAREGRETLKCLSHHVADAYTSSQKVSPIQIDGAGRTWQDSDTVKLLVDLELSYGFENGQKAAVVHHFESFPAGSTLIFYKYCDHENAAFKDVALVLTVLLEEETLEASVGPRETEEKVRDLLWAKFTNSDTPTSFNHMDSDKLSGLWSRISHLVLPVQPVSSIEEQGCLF

[6] = E. coli growth modulation, two-sided OD650, primary screen, E. coli filamentation project, strain DRC41, 24 h (AID 1093); settings: OD650, 24 h, higher = more signal, called active from +8 up or from −8 down;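 further: MC1000 strain lacking acrAB efflux and sulA so SOS filamentation is blocked; test concentration not given here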
[7] = small-molecule microarray binders of probe aLefty2, primary screen, biochemical, biotinylated probe, 635/667 nm fluorescence (AID 1094); settings: higher = more signal;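 further: score merges spot fluorescence near 667 nm with spot signal-to-noise ratio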
[8] = tested on: Noggin (protein binding on small-molecule microarray); test: Noggin binders on small-molecule microarray, primary screen, biochemical, 635/667 nm fluorescence (AID 1095); settings: 635 nm fluorescence, higher = more signal;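 further: score merges 667 nm feature fluorescence with signal to noise over triplicate slides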
[9] = target: Neurogenic locus notch homolog protein 3 (Homo sapiens) (UniProt Q9UM47); test: NOTCH3 binders on small-molecule microarray, primary screen, biochemical, 635/667 nm fluorescence (AID 1096); settings: NOTCH3 binding, 635 nm fluorescence, higher = more signal
Neurogenic locus notch homolog protein 3 (Homo sapiens), sequence (Q9UM47 whole entry, looked up): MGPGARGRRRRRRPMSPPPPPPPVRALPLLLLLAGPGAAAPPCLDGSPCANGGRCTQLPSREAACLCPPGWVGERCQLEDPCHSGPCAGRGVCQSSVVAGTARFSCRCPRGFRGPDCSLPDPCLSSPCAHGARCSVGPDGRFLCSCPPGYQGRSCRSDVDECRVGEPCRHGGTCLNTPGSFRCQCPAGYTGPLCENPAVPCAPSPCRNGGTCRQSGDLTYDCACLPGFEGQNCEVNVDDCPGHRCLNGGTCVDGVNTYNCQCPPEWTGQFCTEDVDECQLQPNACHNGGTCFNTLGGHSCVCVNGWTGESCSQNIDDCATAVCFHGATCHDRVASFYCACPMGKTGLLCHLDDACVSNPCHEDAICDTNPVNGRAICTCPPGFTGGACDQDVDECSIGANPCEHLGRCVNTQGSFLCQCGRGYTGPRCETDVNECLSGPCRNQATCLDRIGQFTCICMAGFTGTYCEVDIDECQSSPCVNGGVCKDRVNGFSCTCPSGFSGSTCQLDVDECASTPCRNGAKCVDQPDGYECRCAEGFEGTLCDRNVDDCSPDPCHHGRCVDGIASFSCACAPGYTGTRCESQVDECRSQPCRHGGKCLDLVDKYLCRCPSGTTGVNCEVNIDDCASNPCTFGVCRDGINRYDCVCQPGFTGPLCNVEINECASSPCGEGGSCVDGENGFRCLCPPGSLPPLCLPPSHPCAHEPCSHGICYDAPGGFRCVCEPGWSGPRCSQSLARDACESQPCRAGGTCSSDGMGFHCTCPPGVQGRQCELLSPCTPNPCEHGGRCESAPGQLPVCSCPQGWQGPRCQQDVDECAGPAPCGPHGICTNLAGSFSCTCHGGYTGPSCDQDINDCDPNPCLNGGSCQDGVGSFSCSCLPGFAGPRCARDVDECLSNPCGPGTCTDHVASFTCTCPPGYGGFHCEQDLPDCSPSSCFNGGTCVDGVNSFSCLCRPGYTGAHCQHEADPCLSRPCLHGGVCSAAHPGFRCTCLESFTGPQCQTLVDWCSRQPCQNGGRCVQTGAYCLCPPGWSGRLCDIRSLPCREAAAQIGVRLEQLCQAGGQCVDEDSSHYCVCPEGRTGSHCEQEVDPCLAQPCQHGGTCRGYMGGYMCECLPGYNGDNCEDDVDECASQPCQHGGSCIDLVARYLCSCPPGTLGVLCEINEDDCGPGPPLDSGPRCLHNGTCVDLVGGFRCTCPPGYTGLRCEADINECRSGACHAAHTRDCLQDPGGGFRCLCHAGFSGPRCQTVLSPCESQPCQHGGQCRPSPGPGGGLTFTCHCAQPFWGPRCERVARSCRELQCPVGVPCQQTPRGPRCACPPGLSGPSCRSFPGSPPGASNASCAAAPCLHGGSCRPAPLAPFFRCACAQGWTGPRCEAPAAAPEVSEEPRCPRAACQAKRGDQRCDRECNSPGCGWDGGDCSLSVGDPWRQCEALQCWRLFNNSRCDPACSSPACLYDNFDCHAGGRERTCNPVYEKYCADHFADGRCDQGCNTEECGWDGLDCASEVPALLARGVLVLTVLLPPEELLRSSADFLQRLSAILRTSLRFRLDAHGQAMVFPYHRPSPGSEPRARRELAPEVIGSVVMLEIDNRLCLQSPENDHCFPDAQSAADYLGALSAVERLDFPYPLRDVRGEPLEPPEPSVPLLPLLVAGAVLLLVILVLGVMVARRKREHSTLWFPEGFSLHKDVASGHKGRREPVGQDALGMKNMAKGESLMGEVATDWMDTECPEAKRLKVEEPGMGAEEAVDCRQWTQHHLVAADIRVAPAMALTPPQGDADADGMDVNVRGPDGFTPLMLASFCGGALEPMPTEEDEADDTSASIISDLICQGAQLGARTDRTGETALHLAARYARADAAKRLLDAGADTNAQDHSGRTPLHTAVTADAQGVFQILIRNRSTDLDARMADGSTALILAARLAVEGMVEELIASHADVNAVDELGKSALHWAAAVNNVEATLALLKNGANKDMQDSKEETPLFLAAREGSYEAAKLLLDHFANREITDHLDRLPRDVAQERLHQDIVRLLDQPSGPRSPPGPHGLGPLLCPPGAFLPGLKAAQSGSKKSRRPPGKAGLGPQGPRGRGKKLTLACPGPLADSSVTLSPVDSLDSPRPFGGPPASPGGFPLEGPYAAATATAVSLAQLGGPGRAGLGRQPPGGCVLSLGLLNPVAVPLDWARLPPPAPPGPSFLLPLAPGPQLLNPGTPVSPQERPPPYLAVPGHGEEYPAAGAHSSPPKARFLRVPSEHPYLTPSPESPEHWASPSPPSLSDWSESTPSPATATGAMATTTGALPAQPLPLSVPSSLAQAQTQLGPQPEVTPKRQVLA

[10] = small-molecule microarray binders of probe aEGFR, primary screen, biochemical, biotinylated probe, 635/667 nm fluorescence (AID 1097); settings: higher = more signal;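 further: probe is a biotinylated anti-EGFR antibody binding compounds printed on slides; score combines fluorescence near 667 nm and signal to noise of each spot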

Compound	composite z-score [1]	z-score [2]	z-score [3]	z-score [4]	composite z-score [5]	z-score [6]	composite z-score [7]	composite z-score [8]	composite z-score [9]	composite z-score [10]
COc1ccc(CCNC(=O)[C@@H]2c3ccccc3C(=O)N(Cc3cc(F)cc(C(F)(F)F)c3)[C@H]2c2ccc(CO)cc2)cc1	1.54	-0.0253 (inactive)	-0.131 (inactive)	0.142 (inactive)	2.21	1.02 (inactive)	0.159	0.415	0.195	0.179
COc1ccc(-c2cc3c(c(CCc4ccccc4)n2)[Si](C(C)C)(C(C)C)O[C@H]3c2ccccc2)cn1	0.469	0.646 (inactive)	-0.0525 (inactive)	1.23 (inactive)	-0.0354	-1.12 (inactive)	-0.213	0.75	0.439	-0.0749
COC(=O)[C@@]1(Cc2ccccc2)[C@H]2c3cc(C(=O)N(C)C)n(Cc4nc5ccccc5[nH]4)c3C[C@H]2CN1C(=O)c1ccccc1	0.964	-0.895 (inactive)	0.338 (inactive)	-0.678 (inactive)	3.5	0.914 (inactive)	0.718	-0.307	1.06	0.135
COC(=O)[C@@]1(Cc2ccc(F)cc2)[C@H]2c3cc(C(=O)N(C)C)n(Cc4cccc5ccccc45)c3C[C@H]2CN1C(=O)c1ccccc1	-0.72	1.43 (inactive)	1.54 (inactive)	2.69 (inactive)	4.03	-1.15 (inactive)	0.323	-0.192	-0.0287	0.0776
COCCOC(=O)N1C(=O)[C@@]2(c3cc(C#CCNC(N)=O)ccc31)[C@H](c1ccccc1OCCO)N1[C@H](c3ccccc3)[C@H](c3ccccc3)OC(=O)[C@H]1[C@@H]2C(=O)N1CCCCCCC1	1.49	0.221 (inactive)	0.47 (inactive)	2.37 (inactive)	1.79	-0.515 (inactive)	0.365	0.911	1.11	-0.0121
OCCCc1cc[n+](Cc2cc3c(cc2Br)OCO3)cc1	0.115	-0.41 (inactive)	-0.688 (inactive)	-0.213 (inactive)	-0.0854	0.0566 (inactive)	0.193	-0.617	-0.785	-0.12
CCCCCCc1nc(Cc2cc(OC)c(OC)c(OC)c2)c(C)c2c1[Si](C(C)C)(C(C)C)OC2	0.829	-0.42 (inactive)	-1.61 (inactive)	-0.0746 (inactive)	0.377	1.59 (inactive)	-0.0487	-0.0156	-0.143	0.0172
COC(=O)[C@@]1(Cc2ccc(F)cc2)[C@H]2c3cc(C(=O)N4CCCC4)n(CCc4c[nH]c5cc(F)ccc45)c3C[C@H]2CN1C(=O)c1ccccc1	0.765	0.0277 (inactive)	1.24 (inactive)	1.94 (inactive)	3.39	-0.167 (inactive)	0.605	0.344	1.02	0.756
CC(C)c1ccc(NN2C(C(O)c3ccccc3)C=CC3C(=O)N(c4ccccc4)C(=O)C32)cc1 (stereo not given)	0.787	1.54 (inactive)	-0.0469 (inactive)	0.209 (inactive)	2.88	-0.213 (inactive)	0.142	-0.621	1.11	0.198
COC(=O)C(CC#Cc1ccc2c(c1)[C@]1(C(=O)N2)[C@H](C(=O)NC[C@H](O)c2ccccc2)[C@H]2C(=O)O[C@H](c3ccccc3)[C@H](c3ccccc3)N2[C@@H]1c1ccc(O)cc1)C(=O)OC	0.356	0.542 (inactive)	0.793 (inactive)	0.162 (inactive)	0.719	-1.02 (inactive)	-0.055	0.264	0.401	-0.0509
C=C(C(=O)CC[C@@H](OC(=O)c1ccccc1-c1ccccc1C(=O)O)c1ccc(CO)o1)C(C)C	1.47	-0.595 (inactive)	-0.39 (inactive)	-0.881 (inactive)	0.167	-0.249 (inactive)	-0.19	1.07	1.07	-0.0947
CC(C)C[C@@H]1NC(=O)[C@@H]2C[C@H](C(=O)NCCCCCNC(=O)CS)[C@H](c3ccc(O)cc3)N2C1=O	1.16	-2.18 (inactive)	0.0046 (inactive)	-1.65 (inactive)	2.21	1.52 (inactive)	-0.0437	0.73	0.313	-0.0493
COCCCNC(=O)[C@@]1(Cc2ccccc2I)c2ccccc2C(=O)N(Cc2ccccc2OC)[C@H]1c1ccc(CO)cc1	1.56	0.634 (inactive)	0.248 (inactive)	1.07 (inactive)	2.77	0.62 (inactive)	-0.142	-1.22	-0.625	-0.331
COCCOC(=O)N1C(=O)[C@@]2(c3cc(C#CC4(O)CCCCCC4)ccc31)[C@H](C(N)=O)[C@H]1C(=O)O[C@H](c3ccccc3)[C@H](c3ccccc3)N1[C@@H]2c1ccc(OCCO)cc1	1.54	1.73 (inactive)	-0.0624 (inactive)	5.03 (inactive)	2.51	0.662 (inactive)	0.0723	1.2	1.09	0.104
CC[C@@H](O[Si](C#C[Si](C(C)C)(C(C)C)C(C)C)(C(C)C)C(C)C)c1cn([C@H](CO)Cc2ccccc2)nn1	1.34	1.57 (inactive)	1.22 (inactive)	0.532 (inactive)	1.51	0.598 (inactive)	-0.232	0.715	0.907	-0.0584
CCCCC(=C=CC[C@H](O)c1ccccc1OCCO)CCO	0.95	0.149 (inactive)	-0.211 (inactive)	-0.34 (inactive)	1.04	0.288 (inactive)	-0.19	-0.0419	-0.102	-0.0664
COc1ccc(C(=O)Nc2ccc(CN3C(=O)[C@]4(O[C@H](CC(=O)N(CCO)Cc5ccccc5)[C@@H]([Si](C)(C)c5ccc(OC)cc5)[C@@H]4C)c4ccccc43)cc2)cc1	1.54	0.517 (inactive)	1.03 (inactive)	3.41 (inactive)	2.03	1.6 (inactive)	-0.235	1.08	0.565	-0.096
O=C1O[C@H](c2ccccc2)[C@H](c2ccccc2)N2[C@H]1[C@@H](C(=O)N1CCN(c3ncccn3)CC1)[C@]1(C(=O)Nc3ccc(C#CC4(O)CCCCCC4)cc31)[C@H]2c1ccc(O)cc1	1.55	0.736 (inactive)	-0.391 (inactive)	1.21 (inactive)	2.57	2.61 (inactive)	-0.209	1.2	1.11	-0.0225
CC1(C)OB(/C=C\CC(OC(=O)c2ccncc2)c2ccccc2)OC1(C)C (stereo not given)	-0.477	-1.7 (inactive)	-1.3 (inactive)	1.99 (inactive)	0.962	1.04 (inactive)	1.22	-1.92	-1.73	-0.244
COCCCNC(=O)[C@@]1(Cc2ccccc2I)c2ccccc2C(=O)N(Cc2ccccc2C(F)(F)F)[C@H]1c1ccc(CO)cc1	1.4	-0.784 (inactive)	0.25 (inactive)	0.437 (inactive)	2.47	-0.627 (inactive)	-0.0654	-0.473	0.03	-0.291
COCCOC(=O)N1C(=O)[C@@]2(c3cc(C#CCNC(N)=O)ccc31)[C@H](c1ccc(O)cc1)N1[C@H](c3ccccc3)[C@H](c3ccccc3)OC(=O)[C@H]1[C@@H]2C(=O)N1CCc2cc(OC)c(OC)cc2C1	1.29	1.05 (inactive)	0.123 (inactive)	1.84 (inactive)	1.47	-0.732 (inactive)	-0.0475	0.978	0.636	-0.0967
COc1c(C)cc(-c2nc(-c3ccccc3)c3c(c2C)CO[Si]3(C(C)C)C(C)C)cc1C	0.114	0.687 (inactive)	0.104 (inactive)	-0.191 (inactive)	0.254	-1.59 (inactive)	0.074	0.323	0.566	-0.0068
O=C(N1CCOCC1)[C@]1(CCS(=O)(=O)c2ccccc2)N=C(c2ccc(OCCCO)cc2)O[C@@H]1c1ccccc1	1.45	0.825 (inactive)	0.778 (inactive)	2.98 (inactive)	3.26	1.14 (inactive)	0.227	0.0673	1.08	0.0727
C=CCN1C(=O)[C@@]2(O[C@@H](CCO)[C@H]([Si](C)(C)c3ccc(OC)cc3)[C@H]2C)c2cc(N3CCCCC3=O)ccc21	1.55	0.451 (inactive)	0.215 (inactive)	1.81 (inactive)	2.24	0.649 (inactive)	-0.157	1.19	0.868	-0.0662
COc1cc(Cc2cc3c(c(CCc4ccccc4)n2)[Si](C(C)C)(C(C)C)O[C@H]3c2ccccc2)cc(OC)c1OC	-0.651	-2.28 (inactive)	-19.9 (active)	-0.549 (inactive)	-0.355	-0.637 (inactive)	-0.0284	-0.288	-0.446	-0.129
O=C1NC(=O)C2C1C=CC(C(O)C1CCCCC1)N2Nc1ccccn1 (stereo not given)	0.327	0.459 (inactive)	0.633 (inactive)	0.117 (inactive)	2.43	-1.5 (inactive)	0.0078	-0.401	0.492	-0.104
C=CC[C@]12N=C(c3ccc(OCCCO)cc3)O[C@H]1c1ccccc1N(CCC)C2=O	1.55	-1.42 (inactive)	-2.04 (inactive)	-1.06 (inactive)	2.96	0.544 (inactive)	0.15	1.2	1.11	0.198
CC(C)N1C(=O)[C@@]2(Cc3ccccc31)c1ccccc1C(=O)N(Cc1ccccc1C(F)(F)F)[C@H]2c1ccc(CO)cc1	1.31	-0.0493 (inactive)	-0.706 (inactive)	-1.81 (inactive)	2.23	-0.569 (inactive)	-0.269	0.841	0.99	0.116
COc1ccc([Si](C)(C)[C@@H]2[C@@H](CC(=O)N(CCO)Cc3ccccc3)O[C@]3(C(=O)N(Cc4cccc(I)c4)c4ccccc43)[C@H]2C)cc1	1.46	-0.0171 (inactive)	1.27 (inactive)	3.46 (inactive)	0.444	0.645 (inactive)	0.0553	1.51	1.07	0.0102
